Experimental data taken from PubChem BioAssay (EPA / NIEHS).
Inconclusive results are not listed. Calls of active or inactive are those of the source. The calls were made as follows, unless noted: active = hit-call score of the fitted dose curve at least 0.9, where 1 is the maximum; inactive = score below 0.9.

Key:
[1] = ATG_NFI_CIS: Attagene CIS-FACTORIAL HepG2 Assay for human Nuclear Factor I (NFI) (AID 2282989); conditions: HepG2 cis-regulatory reporter, NFI response element transcription; actives raise or lower the signal
How it was run: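 Reporter transcription driven by endogenous transcription factors in HepG2 cells; 24 h treatment. Quantitation by labelled RT-PCR fragments on capillary electrophoresis, gain- or loss-of-signal relative to DMSO.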

[2] = target: Myc proto-oncogene protein (Homo sapiens) (UniProt P01106); assay: ATG_Myc_CIS: Attagene CIS-FACTORIAL HepG2 Assay for human Myelocytomatosis (Myc) Proto-Oncogene Transcription Factor (AID 2282990); conditions: HepG2, Attagene cis-reporter transcription factor activity; actives raise or lower the signal
How it was run: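 HepG2, transient MRTU transfection (cis promoters, endogenous TFs); 24 h dosing; TriZol RNA → oligo(dT) RT → PCR → 6-FAM primer extension → HpaI cut → CE. Bidirectional fit vs DMSO.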

[3] = ATG_NF_kB_CIS: Attagene CIS-FACTORIAL HepG2 Assay for human Nuclear Factor Kappa B (NF-kB) (AID 2282991); conditions: HepG2 Attagene cis-factorial NF-kB reporter mRNA; actives raise or lower the signal
How it was run: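 HepG2, transient multi-reporter transfection, cis promoter elements (endogenous TFs). 24 h exposure. Total RNA → RT → PCR → 6-FAM label → HpaI → CE. Gain/loss vs DMSO.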

[4] = ATG_NRF2_ARE_CIS: Attagene CIS-FACTORIAL HepG2 Assay for human Nuclear Factor Erythroid 2 Related Factor 2 (NFR2) response to Antioxidant Response Elements (ARE) (AID 2282992); conditions: HepG2 Attagene ARE/NRF2 reporter, transcription factor activity; actives raise or lower the signal;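 as to AC50: reporter mRNA level measured by RT-PCR and capillary electrophoresis fluorescence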
How it was run: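 HepG2 cells transiently transfected with multiplexed cis-element reporter constructs, 24 h after chemical dosing; reporter mRNA quantified by RT-PCR, fluorescent primer extension, HpaI digestion and capillary electrophoresis. Bidirectional fit relative to DMSO.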

[5] = ATG_Oct_MLP_CIS: Attagene CIS-FACTORIAL HepG2 Assay for human Octamer-Binding Transcription Factor (Oct) (AID 2282993); conditions: HepG2 Attagene cis-factorial Oct reporter, mRNA; actives raise or lower the signal
How it was run: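 Transfected HepG2 cells, 24 h treatment. Reporter mRNA quantified by RT-PCR–capillary electrophoresis; bidirectional fitting against DMSO.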

[6] = target: Cellular tumor antigen p53 (Homo sapiens) (UniProt P04637); assay: ATG_p53_CIS: Attagene CIS-FACTORIAL HepG2 Assay for human p53 Transcription Factor (AID 2282994); conditions: HepG2 p53 cis-element reporter, Attagene mRNA; actives raise or lower the signal
How it was run: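 HepG2 cells transiently transfected with cis-regulated multiple reporter transcription units, dosed 24 h. Reporter mRNA measured by RT-PCR, 6-FAM primer extension, HpaI digestion and capillary electrophoresis; bidirectional fit relative to DMSO.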

[7] = BSK_3C_TissueFactor: BioMAP Diversity Plus: 3C Assay for Tissue Factor Biomarker Activity (AID 2282997); conditions: BioMAP 3C HUVEC, tissue factor biomarker readout; actives raise or lower the signal
How it was run: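 Dosing of human umbilical vein endothelial cells preceded a 24 h incubation. Tissue Factor was then read by ELISA, with increases and decreases both scored relative to DMSO controls.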

[8] = BSK_3C_uPAR: BioMAP Diversity Plus: 3C Assay for Urokinase-type plasminogen activator receptor (uPAR) Biomarker Activity (AID 2282998); conditions: BioMAP 3C HUVEC, uPAR biomarker ELISA; actives raise or lower the signal
How it was run: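 Readout: ELISA for surface uPAR. System: human umbilical vein endothelial primary cells, 24 h after chemical exposure. Analysis: bidirectional fit, DMSO baseline.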

[9] = BSK_3C_VCAM1: BioMAP Diversity Plus: 3C Assay for Vascular cell adhesion molecule 1 (VCAM1) Biomarker Activity (AID 2282999); conditions: BioMAP 3C HUVEC, VCAM1 ELISA, cytokine-stimulated; actives raise or lower the signal
How it was run: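 Endothelial cells from human umbilical vein are treated with test chemical. At 24 h, VCAM-1 is measured by ELISA, and responses in either direction are fitted relative to DMSO.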

[10] = BSK_4H_Eotaxin3: BioMAP Diversity Plus: 4H Assay for Eotaxin 3 Biomarker Activity (AID 2283000); conditions: primary human endothelial cells (HUVEC); actives raise or lower the signal;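 also: CCL26 protein level quantified by ELISA in parallel with SRB cytotoxicity check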
How it was run: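 Human umbilical vein endothelial cells (BSK_4H system) dosed with test chemical; Eotaxin-3 (CCL26) measured by ELISA 24 h after dosing. Bidirectional curve fitting relative to DMSO negative control as baseline.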

[11] = read-out: Intercellular Adhesion Molecule 1 (ICAM1), ICAM1 (gene 3383); assay: BSK_3C_ICAM1: BioMAP Diversity Plus: 3C Assay for Intercellular Adhesion Molecule 1 (ICAM1) Biomarker Activity (AID 2283003); conditions: primary human endothelial cells (HUVEC); actives raise or lower the signal
How it was run: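 ICAM-1 levels measured by ELISA after HUVEC cultures in the 3C system had been dosed for 24 h. Gain or loss of signal relative to DMSO was fitted in both directions.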

[12] = target: human Retinoic Acid Receptor beta (RARb), RARB (gene 5915) (UniProt P10826); assay: ATG_RARb_TRANS: Attagene TRANS-FACTORIAL HepG2 Assay for human Retinoic Acid Receptor beta (AID 2283004; active = hit-call score of the fitted dose curve at least 0.9, where 1 is the maximum)
How it was run: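 Induction of reporter mRNA from a chimeric RARb-Gal4 construct was measured by RT-PCR, FAM labelling, HpaI digestion and capillary electrophoresis. Measurements followed 24 h compound treatment of transiently transfected human HepG2 liver cells, with DMSO as baseline.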

[13] = BSK_3C_Proliferation: Cell Proliferation Assessment in the BioMAP Diversity Plus: 3C Assay (AID 2283006); conditions: primary human endothelial cells (HUVEC)
How it was run: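 Read-out is total protein by SRB absorbance at 560 nm, taken as a proxy for relative cell number. Primary human umbilical vein endothelium cultured below confluence was dosed for 48 h, TCA-fixed and SRB-stained; curves were fitted bidirectionally versus DMSO.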

[14] = target: human Peroxisome Proliferator-activated Receptor alpha (PPARa), PPARA (gene 5465) (UniProt Q07869); assay: ATG_PPARa_TRANS: Attagene TRANS-FACTORIAL HepG2 Assay for human Peroxisome Proliferator-activated Receptor alpha (PPARa) (AID 2283001; active = hit-call score of the fitted dose curve at least 0.9, where 1 is the maximum)
How it was run: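 Read-out is fluorescence of reporter cDNA fragments resolved by capillary electrophoresis after RT-PCR. Human HepG2 liver cells carried transfected PPARa-Gal4 chimera and GAL4-UAS reporter units, treated 24 h; activity scored as increase over DMSO.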

[15] = target: Nuclear receptor subfamily 1 group I member 2 (Homo sapiens) (UniProt O75469); assay: ATG_PXR_TRANS: Attagene TRANS-FACTORIAL HepG2 Assay for human Pregnane X Receptor (PXR) (AID 2283008; active = hit-call score of the fitted dose curve at least 0.9, where 1 is the maximum)
How it was run: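 HepG2 cells transiently transfected with GAL4-UAS reporter units and PXR-Gal4 chimera, exposed 24 h. Reporter mRNA quantified by RT-PCR, fluorescent labelling, HpaI digestion and capillary electrophoresis; gain of signal vs DMSO.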

[16] = target: human Retinoic Acid Receptor gamma (RARg), RARG (gene 5916) (UniProt P13631); assay: ATG_RARg_TRANS: Attagene TRANS-FACTORIAL HepG2 Assay for human Retinoic Acid Receptor gamma (RARg) (AID 2283009; active = hit-call score of the fitted dose curve at least 0.9, where 1 is the maximum;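 as to AC50: AC50 is for reporter induction above DMSO meaning RARg activation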)
How it was run: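 Transient transfection of HepG2 with multi-reporter constructs, then 24 h chemical treatment. Total RNA isolated, reverse-transcribed, PCR-amplified, fluorescently labelled and resolved by capillary electrophoresis; activity scored as mRNA induction versus DMSO.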

[17] = target: human Peroxisome Proliferator-activated Receptor delta (PPARd), PPARD (gene 5467) (UniProt Q03181); assay: ATG_PPARd_TRANS: Attagene TRANS-FACTORIAL HepG2 Assay for human Peroxisome Proliferator-activated Receptor delta (PPARd) (AID 2283002; active = hit-call score of the fitted dose curve at least 0.9, where 1 is the maximum)
How it was run: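 Transient HepG2 transfection (multiple GAL4-UAS RTUs, chimeric receptor-Gal4); 24 h dosing; total RNA → oligo(dT) RT → PCR → 6-FAM primer extension → HpaI cut → CE. Positive direction vs DMSO.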

[18] = target: Peroxisome proliferator-activated receptor gamma (Homo sapiens) (UniProt P37231); assay: ATG_PPARg_TRANS: Attagene TRANS-FACTORIAL HepG2 Assay for human Peroxisome Proliferator-activated Receptor-gamma (PPARg) (AID 2283007; active = hit-call score of the fitted dose curve at least 0.9, where 1 is the maximum)
How it was run: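 Multiplexed reporter transcription units in HepG2, 24 h dosing, reporter transcripts quantified by fluorescent RT-PCR and capillary electrophoresis. Increase over DMSO scored.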

[19] = target: Retinoic acid receptor alpha (Homo sapiens) (UniProt P10276); assay: ATG_RARa_TRANS: Attagene TRANS-FACTORIAL HepG2 Assay for human Retinoic Acid Receptor alpha (RARa) (AID 2283005; active = hit-call score of the fitted dose curve at least 0.9, where 1 is the maximum)
How it was run: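 Reporter transcripts, measured by RT-PCR with fluorescent labeling and capillary electrophoresis after 24 h dosing, reflect activity of an exogenous human RARa–GAL4 fusion in transiently transfected HepG2. Fitted for increase relative to DMSO.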

[20] = target: human RAR-related Orphan Receptor gamma (RORg), RORC (gene 6097) (UniProt P51449); assay: ATG_RORg_TRANS: Attagene TRANS-FACTORIAL HepG2 Assay for human RAR-related Orphan Receptor gamma (RORg) (AID 2283011; active = hit-call score of the fitted dose curve at least 0.9, where 1 is the maximum)
How it was run: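 Reporter transcripts from a transfected RORg-GAL4 chimera in HepG2 cells were quantified 24 h after dosing by RT-PCR, 6-FAM labelling, HpaI digestion and capillary electrophoresis; increases over DMSO baseline were fitted.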

Chain of Nuclear receptor subfamily 1 group I member 2 (Homo sapiens) (O75469 whole entry, looked up, the tested form may be a part): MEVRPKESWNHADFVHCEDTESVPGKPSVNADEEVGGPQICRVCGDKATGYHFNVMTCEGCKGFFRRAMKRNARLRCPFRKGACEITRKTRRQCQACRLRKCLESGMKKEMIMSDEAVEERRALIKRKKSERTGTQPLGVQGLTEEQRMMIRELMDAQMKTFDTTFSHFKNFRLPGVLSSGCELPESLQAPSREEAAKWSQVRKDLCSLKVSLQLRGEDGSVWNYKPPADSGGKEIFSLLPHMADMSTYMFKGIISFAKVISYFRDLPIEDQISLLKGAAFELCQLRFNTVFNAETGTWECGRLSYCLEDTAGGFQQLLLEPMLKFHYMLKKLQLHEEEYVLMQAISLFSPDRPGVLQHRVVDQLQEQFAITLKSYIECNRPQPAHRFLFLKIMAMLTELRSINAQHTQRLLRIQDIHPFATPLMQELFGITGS
Chain of Myc proto-oncogene protein (Homo sapiens) (P01106 whole entry, looked up): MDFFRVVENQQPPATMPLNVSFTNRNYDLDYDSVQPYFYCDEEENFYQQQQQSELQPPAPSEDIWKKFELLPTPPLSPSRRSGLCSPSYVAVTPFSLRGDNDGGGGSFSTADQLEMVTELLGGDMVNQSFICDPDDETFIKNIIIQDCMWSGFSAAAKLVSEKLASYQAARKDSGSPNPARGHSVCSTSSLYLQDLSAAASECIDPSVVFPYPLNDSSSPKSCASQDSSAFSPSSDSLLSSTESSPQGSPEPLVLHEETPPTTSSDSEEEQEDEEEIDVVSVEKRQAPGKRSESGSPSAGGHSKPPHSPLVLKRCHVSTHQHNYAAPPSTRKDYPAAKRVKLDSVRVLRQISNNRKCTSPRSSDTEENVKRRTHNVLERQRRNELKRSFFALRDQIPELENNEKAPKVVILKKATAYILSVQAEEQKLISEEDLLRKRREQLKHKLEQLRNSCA
Chain of human Retinoic Acid Receptor beta (RARb), RARB (gene 5915) (P10826 whole entry, looked up, the tested form may be a part): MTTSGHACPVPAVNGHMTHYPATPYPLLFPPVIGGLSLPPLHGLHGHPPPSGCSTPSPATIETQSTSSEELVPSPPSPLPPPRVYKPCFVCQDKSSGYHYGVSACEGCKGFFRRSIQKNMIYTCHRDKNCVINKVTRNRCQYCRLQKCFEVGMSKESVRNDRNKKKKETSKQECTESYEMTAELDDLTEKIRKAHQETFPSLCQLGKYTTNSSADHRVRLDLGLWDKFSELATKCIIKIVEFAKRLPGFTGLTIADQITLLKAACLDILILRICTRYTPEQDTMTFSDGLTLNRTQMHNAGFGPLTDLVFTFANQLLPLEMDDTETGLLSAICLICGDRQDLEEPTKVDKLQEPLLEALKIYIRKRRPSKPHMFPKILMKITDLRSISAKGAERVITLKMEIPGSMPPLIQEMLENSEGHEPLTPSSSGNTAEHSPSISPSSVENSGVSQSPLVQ
Chain of Cellular tumor antigen p53 (Homo sapiens) (P04637 whole entry, looked up): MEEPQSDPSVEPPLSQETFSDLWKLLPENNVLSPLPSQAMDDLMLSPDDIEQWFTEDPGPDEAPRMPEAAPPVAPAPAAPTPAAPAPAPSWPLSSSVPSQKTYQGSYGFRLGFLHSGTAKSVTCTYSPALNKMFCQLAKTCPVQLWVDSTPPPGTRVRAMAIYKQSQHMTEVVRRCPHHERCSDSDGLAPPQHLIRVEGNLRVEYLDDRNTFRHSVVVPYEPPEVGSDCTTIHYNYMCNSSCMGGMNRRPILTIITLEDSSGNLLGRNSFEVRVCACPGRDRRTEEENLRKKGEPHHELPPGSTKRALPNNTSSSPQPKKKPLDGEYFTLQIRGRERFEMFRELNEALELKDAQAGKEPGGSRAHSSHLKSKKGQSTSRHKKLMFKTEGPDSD
Chain of human Retinoic Acid Receptor gamma (RARg), RARG (gene 5916) (P13631 whole entry, looked up): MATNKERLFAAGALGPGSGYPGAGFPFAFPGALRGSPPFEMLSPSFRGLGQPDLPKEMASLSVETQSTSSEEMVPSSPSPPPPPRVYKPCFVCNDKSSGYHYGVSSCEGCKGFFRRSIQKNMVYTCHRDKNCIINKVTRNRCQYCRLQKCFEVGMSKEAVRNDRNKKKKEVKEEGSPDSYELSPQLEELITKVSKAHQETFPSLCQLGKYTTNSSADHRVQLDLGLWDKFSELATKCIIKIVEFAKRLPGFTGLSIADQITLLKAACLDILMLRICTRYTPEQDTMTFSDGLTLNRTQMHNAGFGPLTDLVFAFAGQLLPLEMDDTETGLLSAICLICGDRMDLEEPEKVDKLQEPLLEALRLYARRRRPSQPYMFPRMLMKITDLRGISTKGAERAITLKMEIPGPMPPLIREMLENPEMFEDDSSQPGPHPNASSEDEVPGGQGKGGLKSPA
Chain of Retinoic acid receptor alpha (Homo sapiens) (P10276 whole entry, looked up, the tested form may be a part): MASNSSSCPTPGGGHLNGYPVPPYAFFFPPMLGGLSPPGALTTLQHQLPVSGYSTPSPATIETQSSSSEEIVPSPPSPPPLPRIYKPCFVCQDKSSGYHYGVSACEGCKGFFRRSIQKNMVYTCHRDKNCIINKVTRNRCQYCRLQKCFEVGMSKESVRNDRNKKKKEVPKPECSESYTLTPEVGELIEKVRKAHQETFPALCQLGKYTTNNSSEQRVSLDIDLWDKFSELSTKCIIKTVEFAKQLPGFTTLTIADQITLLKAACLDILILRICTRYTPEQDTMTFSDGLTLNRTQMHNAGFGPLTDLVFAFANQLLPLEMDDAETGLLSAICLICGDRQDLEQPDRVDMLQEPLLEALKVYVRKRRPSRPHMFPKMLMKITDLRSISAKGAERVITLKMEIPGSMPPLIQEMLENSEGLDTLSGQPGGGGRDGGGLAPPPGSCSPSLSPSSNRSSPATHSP
Chain of human Peroxisome Proliferator-activated Receptor alpha (PPARa), PPARA (gene 5465) (Q07869 whole entry, looked up, the tested form may be a part): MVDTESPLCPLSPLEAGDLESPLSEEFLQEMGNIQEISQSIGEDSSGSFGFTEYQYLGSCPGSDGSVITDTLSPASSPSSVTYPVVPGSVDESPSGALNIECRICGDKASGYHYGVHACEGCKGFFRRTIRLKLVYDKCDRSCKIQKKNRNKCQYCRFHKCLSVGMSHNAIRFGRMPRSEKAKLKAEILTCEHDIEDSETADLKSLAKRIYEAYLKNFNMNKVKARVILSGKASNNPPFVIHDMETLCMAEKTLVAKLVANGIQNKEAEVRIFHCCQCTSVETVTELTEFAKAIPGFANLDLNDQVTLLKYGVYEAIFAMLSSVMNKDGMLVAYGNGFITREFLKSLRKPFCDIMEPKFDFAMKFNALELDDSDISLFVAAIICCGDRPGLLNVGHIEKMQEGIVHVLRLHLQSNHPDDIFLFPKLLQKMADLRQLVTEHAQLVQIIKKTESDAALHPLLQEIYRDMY
Chain of human Peroxisome Proliferator-activated Receptor delta (PPARd), PPARD (gene 5467) (Q03181 whole entry, looked up, the tested form may be a part): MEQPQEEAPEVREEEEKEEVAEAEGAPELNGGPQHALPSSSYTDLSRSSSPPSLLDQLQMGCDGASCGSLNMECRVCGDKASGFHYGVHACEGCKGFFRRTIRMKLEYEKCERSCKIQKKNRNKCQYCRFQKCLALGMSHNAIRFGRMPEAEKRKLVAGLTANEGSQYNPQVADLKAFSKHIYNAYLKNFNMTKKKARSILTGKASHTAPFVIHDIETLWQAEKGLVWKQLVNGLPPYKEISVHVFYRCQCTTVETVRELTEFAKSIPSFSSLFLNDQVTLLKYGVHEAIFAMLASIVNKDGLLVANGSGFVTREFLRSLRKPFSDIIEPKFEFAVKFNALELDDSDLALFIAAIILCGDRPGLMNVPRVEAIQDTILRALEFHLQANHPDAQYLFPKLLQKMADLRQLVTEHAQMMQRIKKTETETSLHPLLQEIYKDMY
Chain of Peroxisome proliferator-activated receptor gamma (Homo sapiens) (P37231 whole entry, looked up): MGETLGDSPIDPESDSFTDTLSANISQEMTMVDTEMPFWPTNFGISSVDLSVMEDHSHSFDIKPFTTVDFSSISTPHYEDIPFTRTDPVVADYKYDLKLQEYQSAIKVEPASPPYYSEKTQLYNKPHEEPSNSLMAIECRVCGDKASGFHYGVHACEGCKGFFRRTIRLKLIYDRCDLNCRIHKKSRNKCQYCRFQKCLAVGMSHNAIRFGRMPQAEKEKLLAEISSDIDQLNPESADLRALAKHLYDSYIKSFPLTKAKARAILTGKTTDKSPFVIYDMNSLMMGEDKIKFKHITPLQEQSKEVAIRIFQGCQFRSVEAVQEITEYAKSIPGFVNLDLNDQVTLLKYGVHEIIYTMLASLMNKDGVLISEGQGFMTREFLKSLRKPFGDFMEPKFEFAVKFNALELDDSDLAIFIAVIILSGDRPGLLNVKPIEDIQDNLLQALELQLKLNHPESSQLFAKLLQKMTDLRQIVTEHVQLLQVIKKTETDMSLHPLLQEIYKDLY
Chain of human RAR-related Orphan Receptor gamma (RORg), RORC (gene 6097) (P51449 whole entry, looked up, the tested form may be a part): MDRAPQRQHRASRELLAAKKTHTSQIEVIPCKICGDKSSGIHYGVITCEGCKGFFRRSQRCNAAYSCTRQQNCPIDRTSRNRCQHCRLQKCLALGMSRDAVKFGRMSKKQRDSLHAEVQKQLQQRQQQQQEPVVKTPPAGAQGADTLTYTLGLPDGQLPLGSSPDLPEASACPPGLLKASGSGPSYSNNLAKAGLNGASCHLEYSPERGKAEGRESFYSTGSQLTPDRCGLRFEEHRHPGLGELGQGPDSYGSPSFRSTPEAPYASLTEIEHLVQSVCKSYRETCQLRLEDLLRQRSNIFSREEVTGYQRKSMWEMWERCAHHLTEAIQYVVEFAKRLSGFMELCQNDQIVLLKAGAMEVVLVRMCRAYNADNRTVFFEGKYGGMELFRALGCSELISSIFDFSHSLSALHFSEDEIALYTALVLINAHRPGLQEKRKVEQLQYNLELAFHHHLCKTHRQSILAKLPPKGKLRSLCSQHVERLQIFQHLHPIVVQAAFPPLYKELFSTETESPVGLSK

Question: With CCOCCO as the compound, how does the outcome [1] read?
Answer: inactive

Question: What about the outcome [2] of the same compound?
Answer: inactive

Question: What about the outcome [3] of the same compound?
Answer: inactive

Question: And the outcome [4]?
Answer: inactive

Question: And the outcome [5]?
Answer: inactive

Question: What about the outcome [6] of the same compound?
Answer: inactive

Question: What about the outcome [7] of the same compound?
Answer: inactive

Question: What about the outcome [8] of the same compound?
Answer: inactive

Question: What about the outcome [9] of the same compound?
Answer: inactive

Question: What about the outcome [10] of the same compound?
Answer: inactive

Question: What about the outcome [11] of the same compound?
Answer: inactive

Question: And the outcome [12]?
Answer: inactive

Question: And the outcome [13]?
Answer: inactive

Question: Which results are given for Cc1ccc(O)cc1?
Answer: outcome [1]: inactive; outcome [2]: inactive; outcome [3]: inactive; outcome [4]: inactive; outcome [5]: inactive; outcome [6]: inactive; outcome [7]: inactive; outcome [8]: inactive; outcome [9]: inactive; outcome [10]: inactive; outcome [11]: inactive; outcome [13]: inactive

Question: Which results are given for COCCOc1cc2cc(C(=O)NC3CCN(C(C)C)CC3)n(CC(=O)Nc3ccc(Cl)cn3)c2cn1?
Answer: outcome [1]: inactive; outcome [2]: inactive; AC50 [3]: 180 µM (active); AC50 [4]: 72.9 µM (active); AC50 [5]: 119 µM (active); outcome [6]: inactive; outcome [7]: inactive; outcome [8]: inactive; outcome [9]: inactive; outcome [10]: inactive; outcome [14]: inactive; outcome [11]: inactive; outcome [13]: inactive; outcome [15]: inactive; outcome [16]: inactive

Question: With COc1ccc(-n2nc(C(F)F)cc2-c2ccc(S(C)=O)cc2)cc1 (stereo not given) as the compound, how does the outcome [1] read?
Answer: inactive

Question: What about the outcome [2] of the same compound?
Answer: inactive

Question: What about the outcome [3] of the same compound?
Answer: inactive

Question: And the outcome [4]?
Answer: inactive

Question: What about the outcome [5] of the same compound?
Answer: inactive

Question: And the outcome [6]?
Answer: inactive

Question: And the outcome [7]?
Answer: inactive

Question: What about the outcome [8] of the same compound?
Answer: inactive

Question: And the outcome [9]?
Answer: inactive

Question: And the outcome [10]?
Answer: inactive

Question: What about the outcome [17] of the same compound?
Answer: inactive

Question: And the outcome [11]?
Answer: inactive

Question: What about the outcome [13] of the same compound?
Answer: inactive

Question: And the outcome [18]?
Answer: inactive

Question: And the outcome [15]?
Answer: inactive

Question: And the outcome [16]?
Answer: inactive

Question: What does the source list for C1=CCCC=CCCC=CCC1?
Answer: outcome [1]: inactive; outcome [2]: inactive; outcome [3]: inactive; AC50 [4]: 159 µM (active); outcome [5]: inactive; outcome [6]: inactive; outcome [7]: inactive; outcome [8]: inactive; outcome [9]: inactive; outcome [10]: inactive; outcome [11]: inactive; outcome [12]: inactive; outcome [19]: inactive; outcome [13]: inactive; AC50 [15]: 56.5 µM (active); AC50 [16]: 26.9 µM (active)

Question: What does the source list for CCN(C(=O)c1cc(C)cc(OC[C@H](C)Nc2ccncc2)c1)C(C)C?
Answer: outcome [1]: inactive; outcome [2]: inactive; outcome [3]: inactive; AC50 [4]: 8.92 µM (active); outcome [5]: inactive; outcome [6]: inactive; outcome [7]: inactive; outcome [8]: inactive; outcome [9]: inactive; outcome [10]: inactive; outcome [11]: inactive; outcome [12]: inactive; outcome [19]: inactive; outcome [13]: inactive; AC50 [15]: 7.38 µM (active); outcome [16]: inactive

Question: With Nc1cccc(N)c1 as the compound, how does the outcome [1] read?
Answer: inactive

Question: What about the outcome [2] of the same compound?
Answer: inactive

Question: And the outcome [3]?
Answer: inactive

Question: And the outcome [4]?
Answer: inactive

Question: And the outcome [5]?
Answer: inactive

Question: What about the outcome [6] of the same compound?
Answer: inactive

Question: What about the outcome [7] of the same compound?
Answer: inactive

Question: What about the outcome [8] of the same compound?
Answer: inactive

Question: And the outcome [9]?
Answer: inactive

Question: And the outcome [10]?
Answer: inactive

Question: What about the outcome [11] of the same compound?
Answer: inactive

Question: What about the outcome [12] of the same compound?
Answer: inactive

Question: What about the outcome [19] of the same compound?
Answer: inactive

Question: What about the outcome [13] of the same compound?
Answer: inactive

Question: What about the outcome [15] of the same compound?
Answer: inactive

Question: And the outcome [16]?
Answer: inactive

Question: What about the outcome [20] of the same compound?
Answer: inactive
